# Reference: PMC5540273 (PLoS ONE, 2017)
# Experiments:
# Details in all cases: concentration: 1 μM, replicates: in singlicate; n = 1
# FGFR1 = system: FGFR1
# FGFR2 = system: FGFR2
# FGFR3 = system: FGFR3
# FGFR4 = system: FGFR4
# FGR = system: FGR
# FLT1 = system: FLT1
# FLT3-autoinhibited = system: FLT3-autoinhibited
# FLT3 = system: FLT3
# FLT4 = system: FLT4
# FRK = system: FRK
# FYN = system: FYN
# GAK = system: GAK
# GCN2(Kin.Dom.2,S808G) = system: T1, GCN2(Kin.Dom.2,S808G)
# T1 construct: gene EIF2AK4
# GRK1 = system: GRK1
# GRK2 = system: T2, GRK2
# T2 construct: gene ADRBK1
# GRK3 = system: T3, GRK3
# T3 construct: gene ADRBK2
# GRK4 = system: GRK4
# GRK7 = system: GRK7
# GSK3A = system: GSK3A
# GSK3B = system: GSK3B
# 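Also: KINOMEscan kinase panel screen.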
SMILES,%Inh (FGFR1) [%],%Inh (FGFR2) [%],%Inh (FGFR3) [%],%Inh (FGFR4) [%],%Inh (FGR) [%],%Inh (FLT1) [%],%Inh (FLT3-autoinhibited) [%],%Inh (FLT3) [%],%Inh (FLT4) [%],%Inh (FRK) [%],%Inh (FYN) [%],%Inh (GAK) [%],"%Inh (GCN2(Kin.Dom.2,S808G)) [%]",%Inh (GRK1) [%],%Inh (GRK2) [%],%Inh (GRK3) [%],%Inh (GRK4) [%],%Inh (GRK7) [%],%Inh (GSK3A) [%],%Inh (GSK3B) [%]
CC(C)(C)c1ccc2nccc(Nc3cccc(O)c3)c2c1 [GW856795],0,0,0,0,54,0,64,10,0,84,71,62,15,9,39,0,16,17,0,9
Fc1ccc(-c2ncn(C3CCNCC3)c2-c2ccnc(Oc3ccc(-c4ccccc4)cc3)n2)cc1 [SB-245391],19,0,0,59,17,13,1,14,5,31,20,22,18,19,12,22,0,32,0,27
COc1cc(Nc2nccc(-c3c(-c4cccc(NC(=O)c5c(F)cccc5F)c4)nn4ncccc34)n2)cc(OC)c1OC [GSK327238],66,61,31,9,99.1,99.2,0,96.1,99.8,96.9,97.5,31,69,0,0,0,0,0,11,7
CC(=O)Nc1nc2cnc(Nc3cc(NC(=O)c4cccc(C5(C#N)CC5)c4Cl)ccc3C)nc2s1,2,15,0,0,52,44,0,0,60,93.2,50,0,19,6,0,14,14,15,0,0
Cn1cc(-c2ccc3c(c2)CCN3C(=O)Cc2cccc(Cl)c2)c2c(N)ncnc21 [GSK2606590],23,0,0,0,35,59,1,91.8,45,8,27,33,43,5,0,0,11,0,5,3
Clc1ccc(-c2nn3ncccc3c2-c2ccnc(Nc3ccc4c(c3)OCCO4)n2)cc1 [GW829116],0,0,0,0,75,54,0,59,35,0,0,68,6,0,0,0,0,0,24,0
Cc1ccc(C(=O)Nc2ccc(Nc3ccnc4cc(-c5nccs5)ccc34)cc2O)cc1.Cl [GW494702],0,35,13,0,73,14,0,14,0,67,25,10,0,17,0,41,17,0,0,7
CCn1c(-c2nonc2N)nc2c(C#CC(C)(C)O)nc(OC[C@H](N)c3ccccc3)cc21 [GSK943949],11,4,0,0,0,1,0,3,20,0,0,0,19,14,11,0,3,30,66,59
COC(=O)Nc1nc2ccc(Oc3ccc(NC(=O)Nc4cc(C(F)(F)F)ccc4F)cc3)cc2n1C.Cl [GW692089],2,0,7,0,28,89,3,99,87,69,0,0,0,0,0,49,6,0,9,0
O=C(O)C(F)(F)F.O=C(O)C(F)(F)F.O=c1[nH]ccc2nc(N[C@@H]3CCCNC3)nc(Nc3ccc(S(=O)(=O)N4CCOCC4)cc3)c12 [GSK2177277],81,60,62,0,91.2,68,99.6,99.3,98.7,39,61,97.4,100,96.6,72,88,92.2,96,99.3,98.2
